According to PubChem BioAssay:
Values without a mark were called inactive. Activity calls are given as the source filed them.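 How the source made its calls: active means z-score of at least 1.8 in each of two replicates, scored against plate mean and spread of sample wells; inactive means the rest.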

Test: viability rescue of complex I mutant cybrids, primary screen, cell-based, galactose medium, ATP luminescence (AID 1645843);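 further: positive z means more ATP and so rescue of galactose-driven cybrid death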
Conditions: complex I mutant cybrid cells, 72 h, stronger effect = higher value

| Structure (SMILES) | z-score |
| --- | --- |
| CC(O)c1cn(CC2CCN(C(=O)CC3CCCCCC3)CC2)nn1 (stereo not given) | -0.54 |
| CCC(=O)N(CC)c1cc(C)ccc1OC1(C(=O)O)CCSCC1 | -0.47 |
| Cc1cc(C)c(-n2cccn2)c(-c2nc3c(cnn3C(C)C)[nH]2)c1 | -0.485 |
| Cn1ncc2[nH]c(-c3cc(F)ccc3-n3cccn3)nc21 | -0.56 |
| COc1ccc(F)c(-c2cnc(C)[nH]2)c1 | -0.545 |
| Cn1cc(C(=O)N2CCc3[nH]nc(-c4ccccc4F)c3C2)c2ccccc21 | -0.945 |
| CCCC(NC(=O)c1cc(C)oc1C)c1ccccc1 (stereo not given) | -0.63 |
| NC1CCN(C2CCN(c3cccc(-c4ccccc4)c3)CC2)CC1 | -1.03 |
| COc1ccc(-c2cccc(C(=O)c3nccn3C)c2)c(C)c1 | -0.555 |
| CC(C)C1C(=O)N(C)CCN1C(=O)Nc1nc(-c2ccccc2)ns1 (stereo not given) | -0.345 |
| Cc1ccc(C(=O)NCC2CCCN(C(=O)C3CC3)C2)cn1 (stereo not given) | -0.52 |
| CCc1ncc(-c2cc(C(=O)N3CCC(C)(C)C3)c3ccc(F)cc3n2)cn1 | -0.56 |
| Cc1cc(NC(=O)Cn2ccc(-c3ccsc3)n2)n(-c2ccccn2)n1 | 1.83 |
| Cc1nnc(NC(=O)N2CCCN(c3ccncc3C)CC2)s1 | -0.57 |
| c1ccc(Cc2noc(-c3cccc4nccnc34)n2)cc1 | 2.6 (active) |
| O=C1CN(c2ncnc3nc[nH]c23)CCN1C1CCCCC1 | 1.14 |
| COC(=O)c1ccc(N2CCC(c3ccccc3Cl)C2)nc1 (stereo not given) | 0.895 |
| COc1cccc(-n2cc(-c3ccnc(N(C)CCn4ccnc4)n3)cn2)c1 | 1.84 |
| O=C(C1CCCCCC1)N1CCC(Cn2cc(CCO)nn2)CC1 | -0.51 |
| CCCc1cn(C2CCN(C(=O)C(C)N3CCCC3)CC2)nn1 (stereo not given) | -0.35 |

| Structure (SMILES) | z-score |
| --- | --- |
| COc1cc(F)c(C(=O)N(C)CC2CCCCN2C)c(F)c1 (stereo not given) | -0.575 |
| COCc1cn(CC2CCN(C(=O)CC3CCCCCC3)CC2)nn1 | -0.465 |
| O=C(Nc1ccncc1)c1ccc2c(c1)OCCO2 | 0.445 |
| CCN1CCCC(C(=O)N2CCC(n3cc(C(C)(C)C)nn3)CC2)C1 (stereo not given) | 0.15 |
| COc1ccccc1-c1noc(C(C)n2cccn2)n1 (stereo not given) | -0.115 |
| CC(C)c1ncc(-c2cc(C(=O)N3CCC(C)(C)C3)c3ccccc3n2)cn1 | 2.19 (active) |
| CN(Cc1nc(-c2cccnc2)no1)C(=O)c1nc2ccccc2s1 | 0.26 |
| CCn1nc(C(C)C)cc1C(=O)N1CCC(n2cc(CC(C)C)nn2)CC1 | -0.55 |
| COc1cccc2ccc(N3CCN(Cc4ccccn4)CC3)nc12 | -0.51 |
| O=C(c1ccc(-n2ccnc2)cc1)N1CCc2[nH]nc(-c3ccccc3)c2C1 | -1 |
| CC(C)(C)c1cn(C2CCN(C(=O)CC3CCCCCC3)CC2)nn1 | -0.225 |
| Cc1sc2ncnc(N3CCC(Cn4cc(C(C)(C)N)nn4)CC3)c2c1C | -0.55 |
| C=C1C2(C(=O)N3CCC(CCN4CCCC4=O)CC3)CCC(C2)C1(C)C (stereo not given) | -0.41 |
| CCCCC(CC)CN1CCC(n2cc(CNC)nn2)CC1 (stereo not given) | 1 |
| CC(=O)N[C@@H](CC(C)C)C(=O)N1CCC(n2cc(C(C)(C)N)nn2)CC1 | -0.505 |
| CC(C)c1n[nH]c2c1CN(C(=O)C1CCCCCC1)CC2 | -0.485 |
| Cc1nsc(NC(=O)N2CCCC2C)n1 (stereo not given) | -0.04 |
| Cc1ccc(NC(=O)c2csc(Cc3ccccc3)n2)cn1 | -1.08 |
| Cc1ccc(F)cc1-c1cccc(C(=O)c2nccn2C)c1 | -0.54 |
| O=C1NCCN(C(=O)c2cccc(-c3ccccc3)c2)C1Cc1ccccc1 (stereo not given) | 2.37 (active) |
